Where “and” joins values, the source holds several entries; their conditions need not be identical. Equal entries are not always repeated. About 83,000 compounds went through this panel and 20% of them were active in at least one assay; those are over-represented in the sample as a whole.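 Activity criterion: percent growth below 10, measured after cells in 96-well plates were exposed to a single compound concentration for 48 hours.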 Calls of active or inactive are those of the source.
Columns and labels:
Experiment in all cases: NCI-60 one-dose screen, 48 h (100 = growth as untreated, 0 = no growth, -100 = all killed)
HCT-15 colon = tested on: HCT-15 colon
HT29 colon = tested on: HT29 colon
SNB-75 CNS = tested on: SNB-75 CNS
SNB-19 CNS = tested on: SNB-19 CNS
U251 CNS = tested on: U251 CNS
PC-3 prostate = tested on: PC-3 prostate
SK-MEL-5 melanoma = conditions: 10 µM unless noted
UACC-62 melanoma = tested on: UACC-62 melanoma
LOX IMVI melanoma = tested on: LOX IMVI melanoma
SK-MEL-2 melanoma = tested on: SK-MEL-2 melanoma
EKVX NSCLC = tested on: EKVX NSCLC
SN12C renal = tested on: SN12C renal
UO-31 renal = tested on: UO-31 renal
TK-10 renal = tested on: TK-10 renal
ACHN renal = tested on: ACHN renal
CAKI-1 renal = tested on: CAKI-1 renal
A498 renal = tested on: A498 renal
CCRF-CEM leukemia = tested on: CCRF-CEM leukemia
SK-MEL-28 melanoma = conditions: 10 µM unless noted
MOLT-4 leukemia = conditions: 10 µM unless noted

CC(C)(C)c1cc(NC(=O)Cc2ccc(-c3cnc4cc(-c5cnn(CCN6CCOCC6)c5)ccc4n3)cc2)no1
growth (HCT-15 colon; 10 µM): 9.24% (active)
growth (HCT-15 colon; 30 µM): 7.76% (active)
growth (HT29 colon; 10 µM): 25.9% (inactive)
growth (HT29 colon; 30 µM): 31.2% (inactive)
growth (SNB-75 CNS; 10 µM): -0.488% (active)
growth (SNB-75 CNS; 30 µM): -1.06% (active)
growth (SNB-19 CNS; 10 µM): 42.4% (inactive)
growth (SNB-19 CNS; 30 µM): 44% (inactive)
growth (U251 CNS; 10 µM): 22.1% (inactive)
growth (U251 CNS; 30 µM): 33.4% (inactive)
growth (PC-3 prostate; 10 µM): 24.7% (inactive)
growth (PC-3 prostate; 30 µM): 23.9% (inactive)
growth (SK-MEL-5 melanoma): 9.52% (active)
growth (UACC-62 melanoma; 10 µM): 16.3% (inactive)
growth (UACC-62 melanoma; 30 µM): 19.6% (inactive)
growth (LOX IMVI melanoma; 10 µM): 17.7% (inactive)
growth (LOX IMVI melanoma; 30 µM): 8.41% (active)
growth (SK-MEL-2 melanoma; 10 µM): -8.73% (active)
growth (SK-MEL-2 melanoma; 30 µM): 29.7% (inactive)
growth (EKVX NSCLC; 10 µM): 26.9% (inactive)
growth (EKVX NSCLC; 30 µM): 19.1% (inactive)
growth (SN12C renal; 10 µM): 7.01% (active)
growth (SN12C renal; 30 µM): 6.88% (active)
growth (UO-31 renal; 10 µM): 1.27% (active)
growth (UO-31 renal; 30 µM): 3.63% (active)
growth (TK-10 renal; 10 µM): 34.9% (inactive)
growth (TK-10 renal; 30 µM): 40.8% (inactive)
growth (ACHN renal; 10 µM): 5.88% (active)
growth (ACHN renal; 30 µM): 8.72% (active)
growth (CAKI-1 renal; 10 µM): 1.21% (active)
growth (CAKI-1 renal; 30 µM): 3.67% (active)
growth (A498 renal; 10 µM): -26.9% (active)
growth (A498 renal; 30 µM): -14.9% (active)
growth (CCRF-CEM leukemia; 10 µM): 15.5% (inactive)
growth (CCRF-CEM leukemia; 30 µM): 10.4% (inactive)

CNc1cc(-c2cccc(OC(F)(F)F)c2)nc2ccc(N3CCCC3)cc12
growth (HCT-15 colon; 10 µM unless noted): 13.5% (inactive) and -8.32% (active) and 3.05% (active)
growth (HT29 colon; 10 µM unless noted): 5.99% (active) and 1.66% (active) and 1.06% (active)
growth (SNB-75 CNS; 10 µM unless noted): 107% (inactive) and 76.5% (inactive)
growth (SNB-19 CNS; 10 µM unless noted): 18.7% (inactive) and 12.2% (inactive) and 16.2% (inactive)
growth (U251 CNS; 10 µM unless noted): -42.1% (active) and -81.2% (active) and -79.4% (active)
growth (PC-3 prostate; 10 µM unless noted): -72% (active) and 8.8% (active) and 13.1% (inactive)
growth (SK-MEL-5 melanoma): -77.4% (active) and -88.7% (active) and -70.6% (active)
growth (UACC-62 melanoma; 10 µM unless noted): -71.8% (active) and -74.8% (active) and -72.1% (active)
growth (LOX IMVI melanoma; 10 µM unless noted): -64.1% (active) and -93.8% (active) and -90.1% (active)
growth (SK-MEL-28 melanoma): -66.3% (active) and -82.3% (active) and -64.4% (active)
growth (SK-MEL-2 melanoma; 10 µM unless noted): 85.6% (inactive) and -78.5% (active) and -74.4% (active)
growth (EKVX NSCLC; 10 µM unless noted): 84.1% (inactive) and 39.2% (inactive) and 11.9% (inactive)
growth (SN12C renal; 10 µM unless noted): -18.5% (active) and -44.5% (active) and -23.2% (active)
growth (UO-31 renal; 10 µM unless noted): 7.85% (active) and -81.2% (active) and 26.1% (inactive)
growth (TK-10 renal; 10 µM unless noted): -55% (active) and -45.4% (active) and -12% (active)
growth (ACHN renal; 10 µM unless noted): -99.6% (active) and -99.5% (active) and -98.9% (active)
growth (CAKI-1 renal; 10 µM unless noted): 68.2% (inactive) and -88.8% (active) and -50.9% (active)
growth (A498 renal; 10 µM unless noted): 77.2% (inactive) and 45.9% (inactive) and 47.7% (inactive)
growth (CCRF-CEM leukemia; 10 µM unless noted): -36.5% (active) and -23.4% (active) and -0.147% (active)

CCC(O)c1ccccc1 (centres undefined)
growth (HCT-15 colon; 10 µM unless noted): 113% (inactive) and 105% (inactive)
growth (HT29 colon; 10 µM unless noted): 104% (inactive) and 105% (inactive)
growth (SNB-75 CNS; 10 µM unless noted): 88% (inactive) and 97.5% (inactive)
growth (SNB-19 CNS; 10 µM unless noted): 110% (inactive) and 103% (inactive)
growth (U251 CNS; 10 µM unless noted): 102% (inactive)
growth (PC-3 prostate; 10 µM unless noted): 116% (inactive) and 102% (inactive)
growth (SK-MEL-5 melanoma): 107% (inactive) and 95.3% (inactive)
growth (UACC-62 melanoma; 10 µM unless noted): 111% (inactive) and 97.7% (inactive)
growth (LOX IMVI melanoma; 10 µM unless noted): 104% (inactive) and 108% (inactive)
growth (SK-MEL-28 melanoma): 75.7% (inactive) and 98.6% (inactive)
growth (SK-MEL-2 melanoma; 10 µM unless noted): 104% (inactive)
growth (EKVX NSCLC; 10 µM unless noted): 94.1% (inactive) and 110% (inactive)
growth (SN12C renal; 10 µM unless noted): 98.1% (inactive) and 96.2% (inactive)
growth (UO-31 renal; 10 µM unless noted): 98.8% (inactive) and 91.3% (inactive)
growth (TK-10 renal; 10 µM unless noted): 113% (inactive) and 111% (inactive)
growth (ACHN renal; 10 µM unless noted): 107% (inactive) and 111% (inactive)
growth (CAKI-1 renal; 10 µM unless noted): -23.1% (active) and 97% (inactive)
growth (A498 renal; 10 µM unless noted): 88.5% (inactive) and 92.8% (inactive)
growth (CCRF-CEM leukemia; 10 µM unless noted): 103% (inactive) and 92% (inactive)
growth (MOLT-4 leukemia): 98.1% (inactive) and 78.8% (inactive)

Reference: PubChem BioAssay (NCI)
